CASP6 VEID inh: human caspase-6 inhibitors, primary screen, biochemical, VEID-R110 fluorescence, single point, set 2. P55212. purified caspase-6, Z-VEID-R110 cleavage fluorescence. inhibition, % at 12.5 µM. 350,000 tested, 0.53% active;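 active = mean inhibition across replicates at least about 35%, with every replicate also reaching that limit, limit read from the data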;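 note: 0% = median of neutral control wells and 100% = no fluorescence left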
Target sequence (P55212 24-179 limits assumed): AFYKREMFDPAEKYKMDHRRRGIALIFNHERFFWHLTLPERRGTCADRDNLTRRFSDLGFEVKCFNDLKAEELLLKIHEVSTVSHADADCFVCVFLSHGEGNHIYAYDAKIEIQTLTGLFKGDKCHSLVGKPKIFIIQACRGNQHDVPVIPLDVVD
Target sequence (P55212 194-293 limits assumed): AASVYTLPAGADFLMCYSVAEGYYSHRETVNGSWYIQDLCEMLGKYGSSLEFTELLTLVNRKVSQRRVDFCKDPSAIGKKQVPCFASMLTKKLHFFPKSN
ERAP1 HTS inh: human ERAP1 aminopeptidase inhibitors, primary screen, biochemical, single point, plate reader; Endoplasmic reticulum aminopeptidase 1 (Homo sapiens), Q9NZ08; recombinant ERAP1, Leu-AMC fluorescence, 60 min; inhibition, % at 10.7 µM; 340,000 tested, 0.15% active; AID 652197, 2013;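 active = mean replicate inhibition of at least 30%, or all replicates individually reaching that 30% level; inactive = mean below 30% and not every replicate reaching it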;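 note: 0% = neutral control wells and 100% = L-leucinethiol positive control wells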
INS-1E GSIS act: GLuc luminescence reporter in INS-1E cells, primary screen for activators of glucose-dependent secretion of insulin; INS-1E GLuc reporter insulin secretion, 2-3 h; activation, % at 16.6 µM; 370,000 tested, 0.61% active; AID 743287, 2014;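 active = lowest replicate activation of at least 40%, so every replicate reaches that level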;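 note: 0% = median of neutral control wells and 100% = median of IBMX positive control wells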
FGF22 binding: binders of human FGF22 protein, primary screen, FGF22 synaptogenesis inhibitor project, biophysical, thermal shift, single point; Fibroblast growth factor 22 (Homo sapiens), Q9HCT0; recombinant FGF22 thermal shift, SYPRO orange fluorescence; percent of sucrose octasulfate shift, DMSO zero; AID 651658, 2012; activity (Tm shift, normalised), % at 9.99 µM; 340,000 tested, 1.5% active;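 active = mean Tm shift, scaled 0 neutral to 100 positive control, at about 1.3% or above, every replicate too, limit read from the data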
Target sequence (Q9HCT0 whole entry, looked up): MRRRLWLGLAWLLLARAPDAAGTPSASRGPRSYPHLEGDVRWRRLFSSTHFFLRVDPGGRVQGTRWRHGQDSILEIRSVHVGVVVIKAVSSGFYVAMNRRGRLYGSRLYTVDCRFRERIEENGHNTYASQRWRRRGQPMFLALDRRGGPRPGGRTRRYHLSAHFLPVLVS
SIRT5 inh: SIRT5 desuccinylase inhibitors, primary screen, biochemical, fluorescence imaging, single point, set 5. NAD-dependent protein deacylase sirtuin-5, mitochondrial (Homo sapiens), Q9NXA8. Purified SirT5, succinyl-peptide AMC, trypsin-coupled fluorescence. inhibition, % at 15 µM. 330,000 tested, 1.1% active. AID 652115, 2013; in the data active = inhibition above about 15%
An asterisk follows results filed as active; ! = not active in a repeat. Compounds with a hit are over-represented: about 3.3% of the library has one in this group of screens.

Screening CC1(C)Cc2c(c(-c3ccco3)nc3n[nH]c(N)c23)CO1 returned INS-1E GSIS act 56*.
For CCCCCCn1c(SCC(C)C)nc2c1c(=O)[nH]c(=O)n2C the results were INS-1E GSIS act 71*.
O=C(O)CNC(=O)c1ccccc1Br was read as CASP6 VEID inh 2, ERAP1 HTS inh -6, INS-1E GSIS act 29, FGF22 binding 43* and SIRT5 inh 7.
For COc1cc(/C=C2\CCc3c2nc2ccccc2c3C(=O)O)cc(OC)c1OC the results were CASP6 VEID inh 49*, ERAP1 HTS inh 1, INS-1E GSIS act -9, FGF22 binding 0 and SIRT5 inh 13.
`COCCCn1c(C)cc(C(=O)COC(=O)CCc2nc3ccccc3c(=O)[nH]2)c1C` gave CASP6 VEID inh 3, ERAP1 HTS inh 8, INS-1E GSIS act 6, FGF22 binding 0 and SIRT5 inh -1.
`C[C@@H]1CN([C@H](C)CO)C(=O)c2cccc(NS(=O)(=O)c3ccccc3)c2O[C@@H]1CN(C)Cc1ccc(-c2ccccc2)cc1` gave CASP6 VEID inh 0, ERAP1 HTS inh -6, INS-1E GSIS act -8, FGF22 binding -1 and SIRT5 inh 8.
COc1ccc(/C=N/NC(=O)CN(C2=NS(=O)(=O)c3ccccc32)c2ccccc2)cc1OC was read as INS-1E GSIS act 60*.
`C[C@H]1CN([C@@H](C)CO)C(=O)c2cccc(NS(=O)(=O)c3ccccc3)c2O[C@H]1CN(C)S(=O)(=O)c1ccccc1` gave CASP6 VEID inh -1, ERAP1 HTS inh 1, INS-1E GSIS act 2, FGF22 binding -1 and SIRT5 inh 1.
Screening CCc1c(C)[nH]c(C(=O)OCc2ccccc2)c1C returned CASP6 VEID inh -2, ERAP1 HTS inh -3, INS-1E GSIS act -3, FGF22 binding 43* and SIRT5 inh -2.
O=C(C[C@@H]1C[C@H]2c3cc(NC(=O)c4cccnc4)ccc3O[C@H]2[C@@H](CO)O1)NCc1cc(F)ccc1F was read as CASP6 VEID inh 2, ERAP1 HTS inh 1, INS-1E GSIS act 13, FGF22 binding 0 and SIRT5 inh 1.
For O=C(c1cccc(F)c1)N1C[C@H]2[C@@H](c3ccccc31)[C@H](CO)N2C(=O)C1CCCCC1 the results were CASP6 VEID inh -2, ERAP1 HTS inh -3, INS-1E GSIS act -8 and SIRT5 inh 1.
O=C(NCC[C@@H]1CC[C@@H](NS(=O)(=O)c2cccc(F)c2)[C@H](CO)O1)C1CCCCC1 was read as CASP6 VEID inh 1, ERAP1 HTS inh 0, INS-1E GSIS act -1, FGF22 binding 0 and SIRT5 inh 9.
COc1ccccc1S(=O)(=O)Nc1cc(S(=O)(=O)N2CCCCC2)ccc1N1CCOCC1 was read as ERAP1 HTS inh -2, INS-1E GSIS act -3, FGF22 binding 0 and SIRT5 inh 17*.
Screening Cc1cc(Nc2ccccc2)nc(NCc2ccccc2)n1 returned CASP6 VEID inh -3, ERAP1 HTS inh -2, INS-1E GSIS act -32, FGF22 binding 0 and SIRT5 inh -6.
Cc1cccc(C)c1NC(=O)C1c2ccccc2OCC(=O)N1CCCN1CCOCC1 (configuration not stated) was read as CASP6 VEID inh 1, ERAP1 HTS inh 0, INS-1E GSIS act 47*, FGF22 binding 0 and SIRT5 inh -4.
Screening c1ccc(-c2ccc3sccc3n2)cc1 returned CASP6 VEID inh 2, ERAP1 HTS inh -3, INS-1E GSIS act 18 and FGF22 binding 0.
O=C(O)Cc1ccc(NS(=O)(=O)c2ccc3c(c2)OCCO3)cc1 was read as CASP6 VEID inh -4, ERAP1 HTS inh -4, INS-1E GSIS act 130* and FGF22 binding 0.
For O=C(CNC(=O)c1cccc(Br)c1)N/N=C/c1ccc[nH]1 the results were CASP6 VEID inh 2, ERAP1 HTS inh -2, FGF22 binding 43* and SIRT5 inh -4.
COc1ccc(-n2nnnc2SCC(=O)c2ccc3c(c2)OCCO3)c(OC)c1 was read as CASP6 VEID inh 1, ERAP1 HTS inh 1, FGF22 binding 0 and SIRT5 inh 27*.
CC[N+]1(C)CCC(O)(/C=C/c2ccccc2)C(C(=O)/C=C/c2ccccc2)C1 (configuration not stated) was read as CASP6 VEID inh -4, ERAP1 HTS inh 3, INS-1E GSIS act 80*, FGF22 binding 0 and SIRT5 inh -2.
Screening COc1ccc(-c2[nH]ncc2CN(CCO)CC23CC4CC(CC(C4)C2)C3)c(OC)c1 returned CASP6 VEID inh -6, ERAP1 HTS inh 3, INS-1E GSIS act -17, FGF22 binding 0 and SIRT5 inh 24*.
`O=C(Nc1ccccc1F)c1cc2c(s1)-c1ccccc1S(=O)(=O)C2` gave CASP6 VEID inh -1, INS-1E GSIS act 19, FGF22 binding 0 and SIRT5 inh 24*.
For C[C@@H]1CN([C@H](C)CO)C(=O)c2cc(/C=C/c3ccccc3)cnc2O[C@H]1CN(C)S(C)(=O)=O the results were CASP6 VEID inh 1, ERAP1 HTS inh 1, INS-1E GSIS act -8, FGF22 binding 0 and SIRT5 inh -17.
Screening S=c1[nH]nc(-c2cccnc2)n1/N=C/c1ccc(Br)s1 returned INS-1E GSIS act -14.
For CO[C@H](CN(C)C(=O)c1ccc2c(c1)OCO2)[C@H](C)CN([C@H](C)CO)S(=O)(=O)c1ccc(C)cc1 the results were CASP6 VEID inh -2, ERAP1 HTS inh 0, INS-1E GSIS act -5, FGF22 binding 0 and SIRT5 inh 1.
`C[C@@H]1CN([C@@H](C)CO)S(=O)(=O)c2ccc(C#Cc3ccccc3F)cc2O[C@@H]1CN(C)C(=O)c1ccc2c(c1)OCO2` gave CASP6 VEID inh -3, ERAP1 HTS inh -1, INS-1E GSIS act -20, FGF22 binding 0 and SIRT5 inh 26*.
